# Values joined by “and” are separate entries in the source; they are usually repeats but may differ in a detail not shown here. Equal entries are not always repeated. Inconclusive results are not listed. Active and inactive are the calls of the source. Calls come from the whole dose curve; as a rule, active = well fitted activation curve with a large enough effect; inconclusive = small, poorly fitted or top-dose-only effect; inactive = no such curve, though single readings can be large or run the other way.
# Assay: qHTS for small molecules that induce genotoxicity in ELG1 expressing cells: Confirmatory Assay for Cherry-picked Compounds; note: nearly all actives have a fitted effect of over 35% in size
# Conditions: ELG1-luciferase reporter cells, luminescence, 16 h; series mostly up to 46.1 µM
# Method in brief: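 Activation readout: ONE-Glo luciferase signal from ELG1 reporter cells, 2,000 per well, after 16 hr compound incubation at 37 C. Increased ELG1-driven luminescence reflects genetic stress.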
# Potency is the fitted concentration of half-maximal effect.
row,Compound,Potency
1,CN(C)c1ccc(/C=C/c2ccc3ccccc3[n+]2[O-])cc1,0.0792 µM (active)
2,CCCCCCC[C@@H](C/C=C/CCC(=O)N(C)C/C(=C/Cl)C/C(=C\C(=O)N1CC(OC)=CC1=O)OC)OC,1.99 µM (active)
3,Cc1c(C(=O)Nc2nccs2)oc2ccc(Br)cc12,11.2 µM (active)
4,Cc1ccc(C(=O)Cn2c3c(sc2=N)CCCC3)cc1,0.141 µM (active)
5,O=c1[nH]c(=O)n([C@@H]2O[C@H](CO)[C@@H](O)[C@H]2O)cc1F,3.97 µM (active)
6,CS(=O)c1ccc(/C=C2\C=Cc3ccccc32)cc1 (stereo not drawn),1.26 µM (active)
7,N#Cc1cc2cc3c(cc2nc1SCC(=O)N1CCOCC1)OCO3,4.45 µM (active)
8,CC1CCC(NC(=O)CN2C(=O)NC(C)(C)C2=O)CC1 (stereo not drawn),inactive
9,Cc1cc2ncc(-c3ccccc3)nc2cc1C,1.41 µM (active)
10,Fc1ccc2cc(CCO[C@H]3CCCCO3)ncc2c1,3.97 µM (active)
11,N#C/C(=C\c1cccnc1)c1ccccn1,inactive
12,COc1cccc(NC(=O)COC(=O)c2sccc2C)c1,11.2 µM (active)
13,Cc1cc(C(=O)COC(=O)c2cccnc2Cl)c(C)n1C,0.706 µM (active)
14,COc1cc(/C=C(\C#N)C(=O)Nc2cccc(C(=O)O)c2)ccc1OCc1ccc(Cl)cc1,8.89 µM (active)
15,CC1CCc2nc(-c3cc4ccc(O)cc4oc3=O)sc2C1 (stereo not drawn),1.26 µM (active)
16,O=C(Nc1cc(Cl)ccc1Cl)c1ccc(OC(=O)c2ccco2)cc1,inactive
17,CC(C)C(=O)SCCCCCCC(=O)Nc1nc(-c2ccccc2)cs1,12.5 µM (active)
18,O=C(OCC(=O)N1CCCCC1)c1cccs1,14.1 µM (active)
19,COc1ccc(-c2cnc(-c3cccnc3)o2)cc1,15.8 µM (active)

row,Compound,Potency
1,COC(=O)Nc1nc2ccc(C(=O)c3cccs3)cc2[nH]1,2.23 µM (active)
2,O=C1CCc2cc(NS(=O)(=O)c3ccccc3)cc3c2N1CCC3,inactive
3,O=C1CCc2cc(NS(=O)(=O)c3ccccc3)cc3c2N1CC3,inactive
4,COc1ccc(/C=C/c2ccc3ccccc3n2)c(OC)c1,0.25 µM (active)
5,Cc1ccc2nc3sc(C(=O)NCc4ccco4)cc3cc2c1,7.05 µM (active)
6,COc1ccc(S(=O)(=O)Nc2cccc3cccnc23)c([N+](=O)[O-])c1,inactive
7,Cn1cccc1C(=O)OCC(=O)Nc1sccc1C#N,15.8 µM (active)
8,Cc1ccc(-c2nnc(SCC(=O)Nc3ccccc3F)o2)cc1,115 nM (active) and 88.9 nM (active)
9,O=C(CSc1nnc(-c2ccc(O)cc2)o1)Nc1ccccc1Br,14.1 µM (active)
10,Cc1cc(C)cc(NC(=O)CCc2nc3sc4c(c3c(=O)[nH]2)CCCC4)c1,inactive
11,O=C(c1cc2ccccc2[nH]1)c1cc2cc(O)ccc2[nH]1,7.05 µM (active)
12,Oc1ccc(/C=C/c2c(F)cccc2F)c2cccnc12,9.96 µM (active)
13,CN(Cc1ccco1)c1ncnc2ccc(-c3cccc(Cl)c3)cc12,inactive
14,c1nc(CCO[C@H]2CCCCO2)cc2cc3c(cc12)OCO3,0.281 µM (active)
15,Cc1cc(C)c(C#N)c(SCC(=O)Nc2cc(C)on2)n1,4.99 µM (active)
16,COCCn1c(C)cc(C(=O)COC(=O)c2cccnc2SC)c1C,2.23 µM (active)
17,Oc1ccc(CCc2ccccc2F)c2cccnc12,14.1 µM (active)
18,CC(=O)Nc1ccc(/C=C/c2sc3ccccc3[n+]2CCCCI)cc1,22.3 µM (active)
19,COc1cc(/C=C(\C#N)C(=O)Nc2cccc(C(=O)O)c2)ccc1OCc1ccc(F)cc1,28.1 µM (active)
